Here are results for one sequence from publication PMC7862700, “An all-to-all approach to the identification of sequence-specific readers for epigenetic DNA modifications on cytosine”.

Common to all, as to assay: DAPPL (digital affinity profiling via proximity ligation, sequencing); 10 mM Tris-HCl pH 7.5, 50 mM NaCl, 1 mM DTT, 4% glycerol, room temperature, 30 min; GST-TFs on glutathione beads, 16-mer random dsDNA library, 0.1% formaldehyde crosslink after washing; high values mean tight binding
One test has as its target T1, FEV (Homo sapiens, UniProt Q99581 1-238).
T1 sequence: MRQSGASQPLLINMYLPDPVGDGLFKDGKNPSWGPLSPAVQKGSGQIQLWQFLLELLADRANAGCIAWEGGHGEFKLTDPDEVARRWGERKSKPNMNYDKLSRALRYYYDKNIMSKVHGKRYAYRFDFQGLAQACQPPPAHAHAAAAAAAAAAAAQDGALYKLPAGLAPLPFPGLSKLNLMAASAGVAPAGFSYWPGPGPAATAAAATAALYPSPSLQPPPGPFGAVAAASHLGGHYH
The following applies: protein: recombinant; tags: N-terminal GST; dsDNA, one strand shown. The method in brief: (§1)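 Each value of binding signal is a hexamer's read frequency for a factor divided by the same hexamer's frequency in the tag-only sample. Barcoded, bead-captured GST fusions of human transcription factors made in yeast were pooled with that sample and incubated with 200 nmole of a random double-stranded 16-mer DNA library in Tris/NaCl/DTT/glycerol buffer at room temperature for 30 min. Washing, 0.1% formaldehyde crosslinking, proximity ligation, PCR and Illumina NextSeq500 sequencing followed.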

Another test has as its target ETV5 (Homo sapiens, UniProt P41161 1-510). The following applies: protein: recombinant; tags: N-terminal GST; dsDNA, one strand shown. The method in brief:
as §1

A further test concerns the target HSF1 (Homo sapiens, UniProt Q00613 1-529). The settings on record: protein: recombinant; tags: N-terminal GST; chain copies: 3; dsDNA, one strand shown. The method in brief:
as §1

The next test has as its target T2, SPIC (Homo sapiens, UniProt Q8N5J4 1-248).
T2 sequence: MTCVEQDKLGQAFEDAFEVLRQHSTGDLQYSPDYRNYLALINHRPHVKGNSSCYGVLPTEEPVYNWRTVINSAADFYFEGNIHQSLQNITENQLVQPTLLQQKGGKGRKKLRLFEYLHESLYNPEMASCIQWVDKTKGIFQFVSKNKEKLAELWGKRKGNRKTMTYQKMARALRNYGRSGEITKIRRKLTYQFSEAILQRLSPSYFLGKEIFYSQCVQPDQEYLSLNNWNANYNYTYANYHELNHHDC
The following applies: protein: recombinant; tags: N-terminal GST; dsDNA, one strand shown. In a few lines: as §1

In the next test the target is ELF4 (Homo sapiens, UniProt Q99607 1-663). The settings on record: protein: recombinant; tags: N-terminal GST; dsDNA, one strand shown. In a few lines:
as §1

Another test addresses T3, ELK4 (Homo sapiens, UniProt P28324-2 1-405).
T3 sequence: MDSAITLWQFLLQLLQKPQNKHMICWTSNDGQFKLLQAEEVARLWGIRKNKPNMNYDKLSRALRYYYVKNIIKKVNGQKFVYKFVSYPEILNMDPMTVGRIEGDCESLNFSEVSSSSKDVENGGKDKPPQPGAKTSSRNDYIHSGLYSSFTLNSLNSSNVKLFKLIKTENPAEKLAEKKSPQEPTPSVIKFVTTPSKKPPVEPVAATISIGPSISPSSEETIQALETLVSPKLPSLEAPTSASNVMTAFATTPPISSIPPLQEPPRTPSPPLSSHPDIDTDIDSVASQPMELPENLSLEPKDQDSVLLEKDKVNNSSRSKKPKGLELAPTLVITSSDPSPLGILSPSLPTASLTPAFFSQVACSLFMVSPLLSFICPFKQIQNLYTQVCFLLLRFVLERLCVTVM
The settings on record: protein: recombinant; tags: N-terminal GST; dsDNA, one strand shown. In a few lines:
as §1

A further test has as its target T4, ETV2 (Homo sapiens, UniProt O00321 1-342).
T4 sequence: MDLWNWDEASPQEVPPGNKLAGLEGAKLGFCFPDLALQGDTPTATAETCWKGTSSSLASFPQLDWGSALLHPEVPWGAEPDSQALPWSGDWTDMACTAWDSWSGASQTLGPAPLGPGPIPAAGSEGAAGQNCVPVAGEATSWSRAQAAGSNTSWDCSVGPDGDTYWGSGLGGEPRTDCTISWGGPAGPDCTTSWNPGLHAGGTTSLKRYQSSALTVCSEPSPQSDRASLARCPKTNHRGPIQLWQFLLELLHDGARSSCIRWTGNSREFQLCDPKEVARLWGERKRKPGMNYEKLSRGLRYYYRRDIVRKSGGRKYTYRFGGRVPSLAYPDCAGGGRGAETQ
The settings on record: protein: recombinant; tags: N-terminal GST; dsDNA, one strand shown. In a few lines:
as §1

Another test has as its target T5, ELF3 (Homo sapiens, UniProt P78545 1-371).
T5 sequence: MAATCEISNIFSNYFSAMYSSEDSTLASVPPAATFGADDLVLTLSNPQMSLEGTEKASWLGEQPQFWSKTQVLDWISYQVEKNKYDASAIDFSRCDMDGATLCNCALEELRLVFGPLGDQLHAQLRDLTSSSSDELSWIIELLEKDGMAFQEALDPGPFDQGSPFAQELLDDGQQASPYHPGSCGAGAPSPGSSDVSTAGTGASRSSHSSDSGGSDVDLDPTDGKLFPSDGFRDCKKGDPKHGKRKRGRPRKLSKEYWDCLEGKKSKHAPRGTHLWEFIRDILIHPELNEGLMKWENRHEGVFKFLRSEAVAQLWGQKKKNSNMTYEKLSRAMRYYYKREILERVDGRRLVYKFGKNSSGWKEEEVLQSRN
The following applies: protein: recombinant; tags: N-terminal GST; dsDNA, one strand shown. In a few lines: as §1

Another test addresses CRX (Homo sapiens, UniProt O43186 1-299). The settings on record: protein: recombinant; tags: N-terminal GST; dsDNA, one strand shown. The method in brief:
as §1

The target of another test is ETV1 (Homo sapiens, UniProt P50549 1-477). The settings on record: protein: recombinant; tags: N-terminal GST; dsDNA, one strand shown. In a few lines: as §1
ETV1, sequence (P50549 whole entry): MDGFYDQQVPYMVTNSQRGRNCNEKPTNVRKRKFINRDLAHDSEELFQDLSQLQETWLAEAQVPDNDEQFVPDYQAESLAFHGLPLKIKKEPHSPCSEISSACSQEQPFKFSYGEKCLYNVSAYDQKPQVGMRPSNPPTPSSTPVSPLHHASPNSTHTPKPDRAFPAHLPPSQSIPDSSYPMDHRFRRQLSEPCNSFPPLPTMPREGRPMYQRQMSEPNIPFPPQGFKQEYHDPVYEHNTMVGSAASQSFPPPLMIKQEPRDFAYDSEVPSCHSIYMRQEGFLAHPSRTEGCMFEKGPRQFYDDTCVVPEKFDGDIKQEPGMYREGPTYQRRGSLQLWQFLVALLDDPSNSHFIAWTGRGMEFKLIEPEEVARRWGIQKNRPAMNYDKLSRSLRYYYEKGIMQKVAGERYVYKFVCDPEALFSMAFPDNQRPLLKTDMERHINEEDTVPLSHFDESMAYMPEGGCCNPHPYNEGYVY
A further test has as its target T6, ERF (Homo sapiens, UniProt P50548 1-548).
T6 sequence: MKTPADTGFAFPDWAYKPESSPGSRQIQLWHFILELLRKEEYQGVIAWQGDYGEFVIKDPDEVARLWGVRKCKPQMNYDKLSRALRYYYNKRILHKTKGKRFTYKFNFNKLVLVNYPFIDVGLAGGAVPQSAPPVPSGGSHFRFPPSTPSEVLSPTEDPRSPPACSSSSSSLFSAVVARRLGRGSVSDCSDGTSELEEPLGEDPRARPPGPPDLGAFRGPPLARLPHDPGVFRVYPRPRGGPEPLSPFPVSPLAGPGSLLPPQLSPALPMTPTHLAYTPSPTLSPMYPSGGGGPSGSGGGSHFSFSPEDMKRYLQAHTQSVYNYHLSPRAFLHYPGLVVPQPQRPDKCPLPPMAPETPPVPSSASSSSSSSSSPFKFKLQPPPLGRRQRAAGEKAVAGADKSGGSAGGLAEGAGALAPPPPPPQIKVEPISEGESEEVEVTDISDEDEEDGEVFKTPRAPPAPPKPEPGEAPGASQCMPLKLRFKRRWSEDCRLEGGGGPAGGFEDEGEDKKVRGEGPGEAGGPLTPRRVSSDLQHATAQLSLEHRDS
The following applies: protein: recombinant; tags: N-terminal GST; dsDNA, one strand shown. The method in brief:
as §1

In another test the target is T7, ETV3L (Homo sapiens, UniProt Q6ZN32 1-361).
T7 sequence: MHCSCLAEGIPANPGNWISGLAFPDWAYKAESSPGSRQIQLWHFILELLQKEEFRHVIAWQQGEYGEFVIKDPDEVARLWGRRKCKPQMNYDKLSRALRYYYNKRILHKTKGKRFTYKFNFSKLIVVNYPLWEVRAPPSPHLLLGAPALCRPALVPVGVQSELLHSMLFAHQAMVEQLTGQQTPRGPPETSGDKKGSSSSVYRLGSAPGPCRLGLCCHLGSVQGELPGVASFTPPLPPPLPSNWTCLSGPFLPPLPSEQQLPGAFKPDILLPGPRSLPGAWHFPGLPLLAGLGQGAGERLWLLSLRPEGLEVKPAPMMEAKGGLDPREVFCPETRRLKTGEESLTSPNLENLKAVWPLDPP
The settings on record: protein: recombinant; tags: N-terminal GST; dsDNA, one strand shown. In a few lines: as §1

A further test deals with T8, ETS2 (Homo sapiens, UniProt P15036 1-469).
T8 sequence: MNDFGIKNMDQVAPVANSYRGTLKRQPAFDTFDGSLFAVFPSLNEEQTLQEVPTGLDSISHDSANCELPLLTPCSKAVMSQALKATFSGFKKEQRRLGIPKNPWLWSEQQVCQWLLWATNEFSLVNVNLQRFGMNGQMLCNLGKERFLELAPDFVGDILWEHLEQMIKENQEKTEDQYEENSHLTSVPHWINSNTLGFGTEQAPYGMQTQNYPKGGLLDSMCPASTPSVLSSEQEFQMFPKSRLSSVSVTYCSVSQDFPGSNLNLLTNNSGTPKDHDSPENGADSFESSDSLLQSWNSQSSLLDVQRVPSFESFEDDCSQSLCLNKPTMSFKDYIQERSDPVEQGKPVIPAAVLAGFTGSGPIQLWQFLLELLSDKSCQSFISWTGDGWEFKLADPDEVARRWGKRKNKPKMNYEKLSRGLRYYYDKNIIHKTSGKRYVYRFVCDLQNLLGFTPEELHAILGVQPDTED
The settings on record: protein: recombinant; tags: N-terminal GST; dsDNA, one strand shown. In a few lines: as §1

For a further test, the target named is T9, SPDEF (Homo sapiens, UniProt O95238 1-335).
T9 sequence: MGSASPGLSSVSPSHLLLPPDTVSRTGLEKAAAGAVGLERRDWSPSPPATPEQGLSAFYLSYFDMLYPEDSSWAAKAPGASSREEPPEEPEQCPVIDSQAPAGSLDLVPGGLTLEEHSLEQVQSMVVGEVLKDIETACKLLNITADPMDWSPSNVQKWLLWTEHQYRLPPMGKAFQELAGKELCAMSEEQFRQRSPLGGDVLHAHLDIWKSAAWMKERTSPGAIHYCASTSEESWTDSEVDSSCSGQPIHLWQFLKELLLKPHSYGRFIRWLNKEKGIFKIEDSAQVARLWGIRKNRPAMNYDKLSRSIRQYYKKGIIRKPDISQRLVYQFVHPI
The following applies: protein: recombinant; tags: N-terminal GST; dsDNA, one strand shown. In a few lines:
as §1

Another test has as its target T10, ETV7 (Homo sapiens, UniProt Q9Y603 1-341).
T10 sequence: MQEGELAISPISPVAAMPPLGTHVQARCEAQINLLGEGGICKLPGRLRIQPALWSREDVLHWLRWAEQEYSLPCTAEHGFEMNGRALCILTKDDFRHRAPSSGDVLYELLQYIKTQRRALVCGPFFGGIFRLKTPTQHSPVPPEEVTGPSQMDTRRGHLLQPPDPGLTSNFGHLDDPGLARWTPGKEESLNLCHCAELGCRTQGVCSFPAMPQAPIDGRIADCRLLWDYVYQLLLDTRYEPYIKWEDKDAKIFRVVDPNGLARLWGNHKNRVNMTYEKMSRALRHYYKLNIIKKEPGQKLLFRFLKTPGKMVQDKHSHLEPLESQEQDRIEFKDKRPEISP
The following applies: protein: recombinant; tags: N-terminal GST; dsDNA, one strand shown. The method in brief:
as §1

A further test addresses T11, ELF5 (Homo sapiens, UniProt Q9UKW6-2 1-255).
T11 sequence: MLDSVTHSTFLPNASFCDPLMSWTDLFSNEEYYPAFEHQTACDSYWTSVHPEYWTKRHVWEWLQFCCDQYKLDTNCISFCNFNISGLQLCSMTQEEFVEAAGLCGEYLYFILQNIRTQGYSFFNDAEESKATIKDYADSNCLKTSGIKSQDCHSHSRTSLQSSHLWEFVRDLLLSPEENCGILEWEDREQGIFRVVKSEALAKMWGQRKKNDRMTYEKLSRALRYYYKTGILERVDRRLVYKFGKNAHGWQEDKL
The following applies: protein: recombinant; tags: N-terminal GST; dsDNA, one strand shown. In a few lines:
as §1

The target in the next test is T12, ETV3 (Homo sapiens, UniProt P41162-2 1-143).
T12 sequence: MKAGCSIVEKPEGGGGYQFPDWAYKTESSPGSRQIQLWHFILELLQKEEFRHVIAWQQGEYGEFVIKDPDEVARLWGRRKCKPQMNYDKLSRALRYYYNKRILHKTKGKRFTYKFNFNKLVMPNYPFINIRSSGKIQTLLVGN
The settings on record: protein: recombinant; tags: N-terminal GST; dsDNA, one strand shown. In a few lines:
as §1

The target of the next test is ETV6 (Homo sapiens, UniProt P41212 1-452). The following applies: protein: recombinant; tags: N-terminal GST; dsDNA, one strand shown. The method in brief:
as §1

ETV6, sequence (P41212 whole entry): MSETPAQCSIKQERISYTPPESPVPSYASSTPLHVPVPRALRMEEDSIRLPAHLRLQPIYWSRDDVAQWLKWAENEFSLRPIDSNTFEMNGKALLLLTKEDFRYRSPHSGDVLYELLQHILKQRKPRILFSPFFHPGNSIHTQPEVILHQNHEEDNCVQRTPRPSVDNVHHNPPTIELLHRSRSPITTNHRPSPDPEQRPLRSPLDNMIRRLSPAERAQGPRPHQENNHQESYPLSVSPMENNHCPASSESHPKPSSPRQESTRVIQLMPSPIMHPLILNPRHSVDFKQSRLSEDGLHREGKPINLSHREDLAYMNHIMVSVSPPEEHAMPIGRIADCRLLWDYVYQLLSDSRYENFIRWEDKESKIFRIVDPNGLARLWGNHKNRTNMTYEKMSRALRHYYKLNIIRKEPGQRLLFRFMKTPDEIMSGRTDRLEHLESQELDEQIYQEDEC
ETV5, sequence (P41161 whole entry): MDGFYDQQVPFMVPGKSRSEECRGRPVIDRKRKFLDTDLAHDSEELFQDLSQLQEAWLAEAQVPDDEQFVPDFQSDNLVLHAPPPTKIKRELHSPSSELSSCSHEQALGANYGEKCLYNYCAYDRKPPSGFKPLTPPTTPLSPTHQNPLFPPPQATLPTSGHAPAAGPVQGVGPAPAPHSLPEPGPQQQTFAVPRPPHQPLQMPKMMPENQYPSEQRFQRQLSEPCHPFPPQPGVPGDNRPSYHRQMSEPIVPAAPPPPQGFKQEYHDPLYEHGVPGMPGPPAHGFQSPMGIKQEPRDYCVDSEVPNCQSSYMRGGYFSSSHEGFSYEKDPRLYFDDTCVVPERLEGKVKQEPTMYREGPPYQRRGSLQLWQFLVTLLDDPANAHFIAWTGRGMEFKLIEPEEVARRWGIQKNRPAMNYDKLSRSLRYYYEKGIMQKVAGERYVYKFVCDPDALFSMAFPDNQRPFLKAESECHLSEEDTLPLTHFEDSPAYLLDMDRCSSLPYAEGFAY
ELF4, sequence (Q99607 whole entry): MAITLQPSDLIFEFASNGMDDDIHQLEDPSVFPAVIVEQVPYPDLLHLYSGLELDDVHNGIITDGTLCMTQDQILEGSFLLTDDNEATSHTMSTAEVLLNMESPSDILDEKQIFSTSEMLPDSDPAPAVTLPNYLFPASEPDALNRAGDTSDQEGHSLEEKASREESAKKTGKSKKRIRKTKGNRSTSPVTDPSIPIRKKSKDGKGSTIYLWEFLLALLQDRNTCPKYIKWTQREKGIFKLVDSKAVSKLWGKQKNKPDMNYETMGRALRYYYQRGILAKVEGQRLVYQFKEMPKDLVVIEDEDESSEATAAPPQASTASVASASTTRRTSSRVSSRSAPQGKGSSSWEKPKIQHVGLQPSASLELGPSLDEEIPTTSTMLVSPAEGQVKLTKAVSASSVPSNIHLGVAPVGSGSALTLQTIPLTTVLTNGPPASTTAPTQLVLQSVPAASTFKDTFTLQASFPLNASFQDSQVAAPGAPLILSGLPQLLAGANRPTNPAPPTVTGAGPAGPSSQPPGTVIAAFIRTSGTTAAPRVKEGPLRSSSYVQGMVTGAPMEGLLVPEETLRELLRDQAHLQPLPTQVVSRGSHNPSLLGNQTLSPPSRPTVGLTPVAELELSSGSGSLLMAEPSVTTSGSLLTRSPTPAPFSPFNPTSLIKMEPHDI
CRX, sequence (O43186 whole entry): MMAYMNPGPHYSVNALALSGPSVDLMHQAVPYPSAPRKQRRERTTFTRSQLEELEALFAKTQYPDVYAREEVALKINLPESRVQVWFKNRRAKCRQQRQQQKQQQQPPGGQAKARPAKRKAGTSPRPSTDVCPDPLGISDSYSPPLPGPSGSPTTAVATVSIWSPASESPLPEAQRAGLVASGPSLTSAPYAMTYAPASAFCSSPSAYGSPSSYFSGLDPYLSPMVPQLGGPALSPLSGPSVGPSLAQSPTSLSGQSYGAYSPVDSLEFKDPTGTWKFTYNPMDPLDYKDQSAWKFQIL
HSF1, sequence (Q00613 whole entry): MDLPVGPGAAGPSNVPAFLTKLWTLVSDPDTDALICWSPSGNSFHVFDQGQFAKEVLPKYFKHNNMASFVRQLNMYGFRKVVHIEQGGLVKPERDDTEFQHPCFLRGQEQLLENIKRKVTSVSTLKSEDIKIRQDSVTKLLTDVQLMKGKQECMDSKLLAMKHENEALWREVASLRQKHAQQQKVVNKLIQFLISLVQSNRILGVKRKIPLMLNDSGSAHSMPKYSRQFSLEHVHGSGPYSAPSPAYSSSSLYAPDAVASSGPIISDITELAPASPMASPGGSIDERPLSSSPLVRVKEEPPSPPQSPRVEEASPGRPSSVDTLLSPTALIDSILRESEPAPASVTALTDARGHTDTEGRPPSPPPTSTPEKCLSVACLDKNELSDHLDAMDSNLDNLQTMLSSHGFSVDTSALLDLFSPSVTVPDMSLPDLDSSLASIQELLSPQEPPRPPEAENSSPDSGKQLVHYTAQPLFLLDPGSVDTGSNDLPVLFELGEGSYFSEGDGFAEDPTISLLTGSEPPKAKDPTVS

For the sequence AAATGA, the binding signal with FEV was 1.26 fold enrichment (6-mer frequency, TF over GST control); with ETV5, 1.32 fold enrichment (6-mer frequency, TF over GST control); with HSF1 it was 1.12 fold enrichment (6-mer frequency, TF over GST control); with SPIC, 1.54 fold enrichment (6-mer frequency, TF over GST control); with ELF4, 1.29 fold enrichment (6-mer frequency, TF over GST control); with ELK4, 1.29 fold enrichment (6-mer frequency, TF over GST control). Also, the binding signal in the test with ETV2 was 1.36 fold enrichment (6-mer frequency, TF over GST control); in the test with ELF3 it was 1.41 fold enrichment (6-mer frequency, TF over GST control); with CRX, 1.16 fold enrichment (6-mer frequency, TF over GST control); with ETV1, 1.29 fold enrichment (6-mer frequency, TF over GST control); with ERF it was 1.42 fold enrichment (6-mer frequency, TF over GST control); in the test with ETV3L, 1.29 fold enrichment (6-mer frequency, TF over GST control). The binding signal was 1.29 fold enrichment (6-mer frequency, TF over GST control) with ETS2; 1.18 fold enrichment (6-mer frequency, TF over GST control) in the test with SPDEF; 1.42 fold enrichment (6-mer frequency, TF over GST control) in the test with ETV7; 1.25 fold enrichment (6-mer frequency, TF over GST control) with ELF5; 1.43 fold enrichment (6-mer frequency, TF over GST control) with ETV3; 1.47 fold enrichment (6-mer frequency, TF over GST control) in the test with ETV6.
